# Assay results reported in PubChem BioAssay (Tox21).
# Values joined by “and” are separate entries in the source; they are usually repeats but may differ in a detail not shown here. Equal entries are not always repeated. Inconclusive results are not listed. Where a call stands in place of a potency, no number is given. More than one record can exist for a structure, and the calls need not agree. Active and inactive are the calls of the source. Unless noted, calls come from the whole dose curve; as a rule, active = well fitted curve in the direction sought with a large enough effect in the repeat runs; inconclusive = weak or mixed curves; inactive = no such curve, though single readings can be large; an effect the other way counts as inactive or inconclusive.
# What was measured:
# [1] = qHTS assay to identify small molecule agonists of the vitamin D receptor (VDR) signaling pathway - cell viability counter screen (AID 743224); note: nearly all actives have a fitted effect of over 50% in size; note: potency is the fitted concentration of half-maximal effect; for activity change, negative = cytotoxicity: series mostly up to about 63 µM
# Summary of the method: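 Compounds were pin-transferred onto VDR-bla cells plated 4 h earlier; following 16 h incubation at 37C, cell viability was quantified by CellTiter-Glo luminescence after 30 min at room temperature.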
# [2] = qHTS assay to identify small molecule antagonists of the vitamin D receptor (VDR) signaling pathway - cell viability counter screen (AID 743225); note: nearly all actives have a fitted effect of over 50% in size; note: potency is the fitted concentration of half-maximal effect
# Summary of the method: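 Viability counter screen run in the same wells as the beta-lactamase reporter assay: HEK 293T VDR-UAS-bla cells, 16 h compound exposure at 37C with 3 nM (final) 1-alpha,25-dihydroxyvitamin D3. CellTiter-Glo luminescence, 30 min, room temperature.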
# [3] = qHTS assay to identify small molecule agonists of the NFkB signaling pathway - cell viability counter screen (AID 1159515; calls by dose curve; note: series mostly up to about 61 µM; nearly all actives have a fitted effect of over 55% in size)
# Summary of the method: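 Parallel cytotoxicity counter screen in ME-180 cells carrying an NFkB-response-element beta-lactamase reporter, 2,000 cells/well. Compound exposure lasted 5 hr at 37 C, 5% CO2. Cell viability was quantified by CellTiter-Glo luminescence.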
# [4] = qHTS assay to identify small molecule agonists of the endoplasmic reticulum stress response signaling pathway (AID 1159516; active = well fitted activation curve with a large enough effect in the signal ratio in the repeat runs, not every such curve was filed as active; the % refers to the signal ratio)
# Summary of the method: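 Using a HeLa line with an ESRE-driven beta-lactamase gene, agonist activity was measured by FRET substrate fluorescence (460 and 530 nm emission) after cells were treated with compounds for 5 hr at 37 C and 5% CO2.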
# [5] = qHTS assay to identify small molecule agonists of the endoplasmic reticulum stress response signaling pathway - cell viability counter screen (AID 1159517; calls by dose curve;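 note: HeLa cells carrying an ER stress response element beta-lactamase reporter; series mostly up to about 61 µM; nearly all actives have a fitted effect of over 50% in size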)
# Summary of the method: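 Cpd-treated ESRE-bla HeLa (5 hr, 37 C) → LiveBLAzer 2 hr RT → CellTiter-Glo 30 min RT → luminescence.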
# [6] = qHTS assay to identify small molecule antagonists of the retinoid-related orphan receptor gamma (ROR-gamma) signaling pathway - cell viability counter screen (AID 1159520); note: nearly all actives have a fitted effect of over 50% in size
# Summary of the method: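 Tet-on ROR gamma CHO cells (1,000/well) were plated 4 hr, given compounds in DMSO for 2 hr at 37 C, then induced with 1 uM final doxycycline for 16 hr. Viability was read as ATP by CellTiter-Glo luminescence after 30 min.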
# [7] = biological target: Nuclear receptor ROR-gamma (Homo sapiens) (UniProt P51449); test: qHTS assay to identify small molecule antagonists of the retinoid-related orphan receptor gamma (ROR-gamma) signaling pathway (AID 1159521; note: nearly all actives have a fitted effect of over 50% in size; note: potency is the fitted concentration of half-maximal effect;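 for activity change, negative = inhibition: CHO cells with doxycycline inducible ROR-gamma driving an RORE luciferase reporter; top concentration of the series differs between compounds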)
# Summary of the method: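 Luminescence readout (ONE-Glo, 30 min RT) after 16 h doxycycline induction; loss of signal scored as antagonism. CHO cells with TET-inducible RORγ and RORE-LUC reporter; compounds added 2 h before 1 uM final doxycycline.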
# [8] = qHTS assay to identify small molecule agonists of the AP-1 signaling pathway - cell viability counter screen (AID 1159525; calls by dose curve; note: nearly all actives have a fitted effect of over 55% in size)
# Summary of the method: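 Each titration point was normalised to DMSO and tetra n-octyl ammonium bromide controls. The read was Cell Titer Glo luminescence after 30 min at RT, following 5 h compound exposure of ME-180 AP-1-bla cells at 37 °C.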
# [9] = qHTS assay to identify small molecule agonists of the AP-1 signaling pathway (AID 1159526; calls by dose curve)
# [10] = biological target: Retinoic acid receptor RXR-alpha (Homo sapiens) (UniProt P19793); test: qHTS assay to identify small molecule agonists of the RXR signaling pathway (AID 1159527; calls by dose curve; note: nearly all actives have a fitted effect of over 35% in size)
# Sequence of Retinoic acid receptor RXR-alpha (Homo sapiens) (P19793 whole entry, looked up): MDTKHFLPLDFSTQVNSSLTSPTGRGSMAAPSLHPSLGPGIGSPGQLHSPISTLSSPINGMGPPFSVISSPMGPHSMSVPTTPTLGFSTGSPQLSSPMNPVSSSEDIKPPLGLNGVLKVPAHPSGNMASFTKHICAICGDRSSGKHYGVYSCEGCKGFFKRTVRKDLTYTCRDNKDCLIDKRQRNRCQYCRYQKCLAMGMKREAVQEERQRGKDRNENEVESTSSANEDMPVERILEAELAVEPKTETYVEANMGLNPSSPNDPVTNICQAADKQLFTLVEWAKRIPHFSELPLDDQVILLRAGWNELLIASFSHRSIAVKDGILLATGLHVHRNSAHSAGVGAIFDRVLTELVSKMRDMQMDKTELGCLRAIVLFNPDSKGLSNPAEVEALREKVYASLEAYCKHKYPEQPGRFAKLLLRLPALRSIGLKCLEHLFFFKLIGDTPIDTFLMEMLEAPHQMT
# Summary of the method: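 Agonist mode; 9-cis retinoic acid positive control. HEK 293T UAS-bla reporter cells, 2% charcoal-stripped FBS, 16 hr compound exposure at 37 C/5% CO2. LiveBLAzer B/G FRET substrate 2 hr RT; ex 405, em 460/530 nm.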
# [11] = qHTS assay to identify small molecule agonists of the RXR signaling pathway - cell viability counter screen (AID 1159529); note: nearly all actives have a fitted effect of over 50% in size; note: potency is the fitted concentration of half-maximal effect; for activity change, negative = cytotoxicity: series mostly up to about 77 µM
# Summary of the method: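 Luminescence from CellTiter-Glo (30 min, RT) measured viability in the same wells as the beta-lactamase reporter readout. Cells: GeneBLAzer RXR-alpha HEK 293T, 2% charcoal-stripped FBS. Compound exposure 16 hr, 37 C.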
# [12] = qHTS assay to identify small molecule antagonists of the retinoid acid receptor (RAR) signaling pathway - cell viability counter screen (AID 1159551); note: nearly all actives have a fitted effect of over 35% in size
# Summary of the method: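 ATP-based viability, C3RL4 cells, 6 h at 37 C with 1 uM final retinol co-added after compound; luminescence read 30 min post CellTiter-Glo, RT.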
# [13] = qHTS assay to identify small molecule antagonists of the retinoic acid receptor (RAR) signaling pathway (AID 1159552; note: nearly all actives have a fitted effect of over 50% in size)
# Summary of the method: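 Luminescence from a RARE luciferase reporter in C3RL4 cells served as read-out. Cells received compounds together with 1 uM final retinol and incubated 6 hr at 37 C before detection reagent was added for 30 min at room temperature.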
# [14] = qHTS assay to identify small molecule agonists of the retinoic acid receptor (RAR) signaling pathway (AID 1159553); note: potency is the fitted concentration of half-maximal effect
# Summary of the method: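 Quantitative high-throughput format: the Tox21 10K library was tested on C3RL4 RARE-luciferase cells for 6 hr at 37 C and 5% CO2, with luminescence measured after a 30 min room-temperature reagent step.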
# [15] = qHTS assay to identify small molecule antagonists of the estrogen related receptor (ERR) signaling pathway - cell viability counter screen (AID 1224818);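 note: series mostly up to about 46 µM; viability measured after 17.5 h of compound exposure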
# Summary of the method: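 Quantitative high-throughput viability counter screen in ERR cells. Compounds (DMSO) incubated 17.5 h at 37 C; read-out was CellTiter-Fluor fluorescence.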
# [16] = qHTS assay to identify small molecule antagonists of the estrogen related receptor signaling pathway with the pleiotropic PPARgamma coactivator (PGC) cell viability counter screen (AID 1224822; note: series mostly up to about 46 µM)
# Summary of the method: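 Cytotoxicity in the PGC/ERR cell line is assessed with CellTiter-Fluor, read as fluorescence intensity 30 min after reagent addition, following 17.5 h compound treatment at 37 C.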
# [17] = qHTS assay to identify small molecule antagonists of the estrogen related receptor (ERR) signaling pathway (AID 1224819)
# Summary of the method: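 ERR reporter cell line (NTP) plated at 2,000 cells/well, settled 6 h at 37C/5% CO2, then exposed to LOPAC compounds for 18 h at 37C. One-Glo luciferase luminescence read after 30 min at room temperature.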
# [18] = qHTS assay to identify small molecule agonists of the estrogen related receptor (ERR) signaling pathway (AID 1224820)
# Summary of the method: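 After 6 h plating (2,000 cells/well) and 18 h compound treatment at 37 C, ERR cells were lysed with One-Glo and luminescence read after 30 min at room temperature.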
# [19] = qHTS assay to identify small molecule agonists of the estrogen related receptor signaling pathway with the pleiotropic PPARgamma coactivator (PGC) (AID 1224823)
# Summary of the method: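 Luminescence from One-Glo reagent (30 min, room temperature) was read after 18 h compound treatment at 37 C of PGC/ERR cells plated 6 h beforehand; compounds delivered in DMSO by pin tool.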
structure (smiles),measurement,setting,value
CCC(=O)/C=C/C1C(C)=CCCC1(C)C (stereo unspecified),Potency,[1],inactive
same,Potency,[2],inactive
same,Potency,[3],inactive
same,outcome,[4],inactive
same,Potency,[5],inactive
same,Potency,[6],inactive
same,Potency,[7],inactive
same,Potency,[8],inactive
same,Potency,[9],inactive
same,Potency,[10],inactive
same,Potency,[11],inactive
same,Potency,[12],inactive
O=C(O)CP(=O)(O)O,Potency,[2],inactive
same,Potency,[3],inactive
same,outcome,[4],inactive
same,Potency,[5],inactive
same,Potency,[6],inactive
same,Potency,[7],inactive
same,Potency,[8],inactive
same,Potency,[9],inactive
same,Potency,[11],inactive
same,Potency,[12],inactive
same,Potency,[13],inactive
same,Potency,[14],inactive
same,Potency,[15],inactive
same,Potency,[16],inactive
CO[Si](OC)(OC)c1ccccc1,Potency,[1],inactive
same,Potency,[2],inactive
same,Potency,[3],inactive
same,outcome,[4],inactive
same,Potency,[5],inactive
same,Potency,[6],inactive
same,Potency,[7],inactive
same,Potency,[8],inactive
same,Potency,[9],inactive
same,Potency,[11],inactive
same,Potency,[12],inactive
same,Potency,[13],inactive
same,Potency,[14],inactive
CC(=O)N[C@@H](CS)C(=O)O,Potency,[1],inactive
same,Potency,[2],inactive
same,Potency,[3],inactive
same,outcome,[4],inactive
same,Potency,[5],inactive
same,Potency,[6],inactive
same,Potency,[7],inactive
same,Potency,[8],inactive
same,Potency,[9],inactive
same,Potency,[11],inactive
same,Potency,[12],inactive
same,Potency,[13],inactive
same,Potency,[14],inactive
same,Potency,[15],inactive
same,Potency,[16],inactive
CCCCN(CCO)CCCC,Potency,[1],inactive
same,Potency,[2],inactive
same,Potency,[3],inactive
same,outcome,[4],inactive
same,Potency,[5],inactive
same,Potency,[7],inactive
same,Potency,[8],inactive
same,Potency,[9],inactive
same,Potency,[11],inactive
same,Potency,[12],inactive
same,Potency,[13],inactive
same,Potency,[14],inactive
CCCCCCCCCCCCCCCCCl,Potency,[1],inactive
same,Potency,[2],inactive
same,Potency,[3],inactive
same,outcome,[4],inactive
same,Potency,[5],inactive
same,"activity change, negative = inhibition",[7],19.2% [at 19 µM] (inactive)
same,"viability change, negative = cytotoxic",[8],-12.8% [at 15.8 µM] (inactive)
same,activation,[9],-1.11% [at 15.8 µM] (inactive)
same,activation,[10],0.473% [at 15.8 µM] (inactive)
same,"activity change, negative = cytotoxicity",[11],6.15% [at 15.8 µM] (inactive)
same,"activity change, negative = cytotoxicity",[12],4.57% [at 19 µM] (inactive)
same,"activity, negative = inhibition",[13],-10.4% [at 19 µM] (inactive)
same,Potency,[14],inactive
CC(N)=O,Potency,[1],inactive
same,Potency,[2],inactive
same,Potency,[3],inactive
same,outcome,[4],inactive
same,Potency,[5],inactive
same,Potency,[7],inactive
same,Potency,[8],inactive
same,Potency,[9],inactive
same,Potency,[10],inactive
same,Potency,[11],inactive
same,Potency,[12],inactive
same,Potency,[13],inactive
same,Potency,[14],inactive
same,Potency,[15],inactive
same,Potency,[16],inactive
Cc1cc(C2(c3cc(C)c(O)cc3C)OS(=O)(=O)c3ccccc32)c(C)cc1O,Potency,[1],inactive
same,Potency,[2],inactive
same,Potency,[3],inactive
same,outcome,[4],inactive
same,Potency,[6],inactive
same,Potency,[7],inactive
same,Potency,[8],inactive
same,Potency,[9],inactive
same,Potency,[12],inactive
COC(=O)[C@H]1[C@H]2C[C@@H]3c4[nH]c5cc(OC)ccc5c4CCN3C[C@H]2C[C@@H](OC(=O)c2cc(OC)c(OC)c(OC)c2)[C@@H]1OC,Potency,[1],inactive
same,Potency,[2],inactive and 31.8 µM (active)
same,Potency,[3],inactive
same,outcome,[4],inactive
same,Potency,[5],inactive
same,Potency,[7],30.6 µM (active) and 28.1 µM (active)
same,Potency,[8],inactive
same,Potency,[9],inactive
same,Potency,[11],inactive
same,Potency,[12],inactive
same,Potency,[15],inactive
same,Potency,[17],21.1 µM (active)
same,outcome,[18],inactive
same,outcome,[19],inactive
Cc1cccc2n[nH]nc12,Potency,[1],inactive
same,Potency,[2],inactive
same,Potency,[3],inactive
same,Potency,[5],inactive
same,Potency,[6],inactive
same,Potency,[7],inactive
same,Potency,[8],inactive
same,Potency,[9],inactive
same,Potency,[10],inactive
same,Potency,[11],inactive
same,Potency,[12],inactive
same,Potency,[13],inactive
same,Potency,[14],inactive
CC(=O)O[C@]1(C(C)=O)CC[C@H]2[C@@H]3C[C@H](C)C4=CC(=O)CC[C@]4(C)[C@H]3CC[C@@]21C,Potency,[1],inactive
same,Potency,[2],inactive
same,Potency,[3],inactive
same,outcome,[4],inactive
same,Potency,[5],inactive
same,Potency,[7],26.6 µM (active)
same,Potency,[8],inactive
same,Potency,[11],inactive
same,Potency,[12],inactive
O=C(OCc1ccccc1)c1ccc(O)cc1,Potency,[1],inactive
same,Potency,[2],inactive
same,Potency,[3],inactive
same,outcome,[4],inactive
same,Potency,[5],inactive
same,Potency,[7],inactive
same,Potency,[8],inactive
same,Potency,[9],inactive
same,Potency,[11],inactive
same,Potency,[12],inactive
same,Potency,[13],inactive
same,Potency,[14],6.86 µM (active) and 11.9 µM (active)
NCCCCCC(=O)O,Potency,[1],inactive
same,Potency,[2],inactive
same,Potency,[3],inactive
same,outcome,[4],inactive
same,Potency,[5],inactive
same,Potency,[7],inactive
same,Potency,[8],inactive
same,Potency,[9],inactive
same,Potency,[10],inactive
same,Potency,[11],inactive
same,Potency,[12],inactive
same,Potency,[13],inactive
same,Potency,[14],inactive
same,Potency,[15],inactive
same,Potency,[16],inactive
O=Cc1ccc(Cl)cc1,Potency,[1],inactive
same,Potency,[2],inactive
same,Potency,[3],inactive
same,outcome,[4],inactive
same,Potency,[5],inactive
same,Potency,[7],inactive
same,Potency,[8],inactive
same,Potency,[9],inactive
same,Potency,[10],inactive
same,Potency,[11],inactive
same,Potency,[12],inactive
same,Potency,[13],inactive
same,Potency,[14],inactive
CCCCOCCOC(=O)c1ccccc1C(=O)OCCOCCCC,Potency,[1],30.2 µM (active) and inactive
same,Potency,[2],inactive
same,Potency,[3],inactive
same,outcome,[4],inactive
same,Potency,[5],inactive
same,Potency,[7],inactive
same,Potency,[8],inactive
same,Potency,[10],inactive
same,Potency,[11],38.1 µM (active) and inactive
same,Potency,[12],inactive
same,Potency,[13],inactive
O=c1n(CC2CO2)c(=O)n(CC2CO2)c(=O)n1CC1CO1 (stereo unspecified),Potency,[1],inactive
same,Potency,[2],inactive
same,Potency,[3],inactive
same,outcome,[4],inactive
same,Potency,[5],inactive
same,Potency,[7],inactive
same,Potency,[8],inactive
same,Potency,[9],inactive
same,Potency,[12],inactive
same,Potency,[13],inactive
same,Potency,[14],inactive
